In one assay the test system is THP-1. Put plainly: THP-1 cell loss relative to DMSO control; higher = more host cell loss (toxicity); extreme values may be limits of the assay. The settings on record: 10 µM; 4 days; infection: M. tuberculosis H37Rv. The procedure:
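OICR kinase inhibitor library screened in duplicate at 10 uM against M. tuberculosis-infected THP-1 macrophages, 4 days at 37 C. THP-1 cell loss (cytotoxicity or loss of adherence) was quantified from Hoechst-stained nuclei counts by high-content imaging and normalised to the 1% DMSO control; 100 = complete loss of host cells.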

In assay [1] the test system is THP-1 macrophages infected with Mycobacterium tuberculosis H37Rv. The assay is described as follows: intracellular M.tb growth inhibition relative to DMSO (0) and 4 uM bedaquiline (100); higher = stronger inhibition of intracellular bacterial growth. The settings on record: 10 µM; 4 days. Here is the method: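 OICR kinase inhibitor library screened in duplicate at 10 uM against THP-1 macrophages (PMA-differentiated) infected with M. tuberculosis H37Rv-pTEC27 (tdTomato RFP), 4 days at 37 C. Rows with complete host cell loss (placeholder inhibition 0, cell loss 100) were removed.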

Structures can show the parent of a compound that is named as a salt. ± gives the standard deviation.

The values that follow come from the supplement of paper PMC7530171.

For the compound `Oc1ccc(-c2nc(-c3ccc(F)cc3)c(-c3ccncc3)[nH]2)cc1`, the THP-1 cell loss in the assay on THP-1 was 8.45 ± 0.56%. In assay [1], the “intracellular M.tb growth inhibition” value was 8.19 ± 7.9%. As for `COC(=O)c1ccc2c(c1)NC(=O)/C2=C(\Nc1ccc(N(C)C(=O)CN2CCN(C)CC2)cc1)c1ccccc1`, the THP-1 cell loss in the assay with THP-1 was determined as 10.48 ± 0.013%. The “intracellular M.tb growth inhibition” value in assay [1] was -144 ± 210%. As for `N#CC[C@H](C1CCCC1)n1cc(-c2ncnc3[nH]ccc23)cn1`, the THP-1 cell loss in the assay with THP-1 was determined as 26.3 ± 7.9%. Besides, in assay [1], the “intracellular M.tb growth inhibition” value was -157 ± 220%. As for `Cc1csc(-c2nnc(Nc3ccc(Oc4ncccc4-c4ccnc(N)n4)cc3)c3ccccc23)c1`, in the assay with THP-1, the THP-1 cell loss came to 62.4 ± 53%. The “intracellular M.tb growth inhibition” value in assay [1] is 126 ± 190%. `COc1cc(F)c(F)c(Nc2ccc(I)cc2F)c1NS(=O)(=O)C1(C[C@H](O)CO)CC1`: in the assay on THP-1, the THP-1 cell loss was 84.9 ± 1%. For the same compound, in assay [1], the “intracellular M.tb growth inhibition” value came to 44.7 ± 27%. In the case of `Cc1nc(Nc2ncc(C(=O)Nc3c(C)cccc3Cl)s2)cc(N2CCN(CCO)CC2)n1` [Dasatinib], the “intracellular M.tb growth inhibition” value in assay [1] was 47.9 ± 35%. Consider `Cc1ccc(-n2nc(C(C)(C)C)cc2NC(=O)Nc2ccc(OCCN3CCOCC3)c3ccccc23)cc1`, for which the THP-1 cell loss in the assay on THP-1 stood at 50 ± 71%. Further, the “intracellular M.tb growth inhibition” value in assay [1] was -1.53 ± 2.2%.

Take `Cn1c(=O)c(Oc2ccc(F)cc2F)cc2cnc(NC3CCOCC3)nc21`: the THP-1 cell loss with THP-1 was 17.2 ± 6.1%. Moreover, the “intracellular M.tb growth inhibition” value in assay [1] is -140 ± 130%.

On to `CC(C)CCN1c2nc(Nc3cc(F)c(O)c(F)c3)ncc2N(C)C(=O)C1C` (stereo not given), for which the “intracellular M.tb growth inhibition” value in assay [1] was -228 ± 190%. With `CCN(CCO)CCCOc1ccc2c(Nc3cc(CC(=O)Nc4cccc(F)c4)[nH]n3)ncnc2c1`, the THP-1 cell loss in the assay with THP-1 was 7.76 ± 6.5%. Further, the “intracellular M.tb growth inhibition” value in assay [1] is -51.3 ± 83%. For `COc1cc(Nc2ncc(F)c(Nc3ccc4c(n3)NC(=O)C(C)(C)O4)n2)cc(OC)c1OC`, in that order: 63.4 ± 52% and -164 ± 230%.

`Cc1ccccc1C(=O)c1ccc(Nc2ccc(Br)cc2N)cc1Cl` returned a THP-1 cell loss in the assay on THP-1 of 16.5 ± 23%. Further, the “intracellular M.tb growth inhibition” value in assay [1] was 20.1 ± 14%. In the assay with THP-1, `CC(C)(C)c1nc2c3cc[nH]c(=O)c3c3cc(F)ccc3c2[nH]1` [Merck-5] had a THP-1 cell loss of 46.3 ± 11%. Moreover, the “intracellular M.tb growth inhibition” value in assay [1] is -268 ± 290%. For `O=C1C(Cl)=C(NCCN2CCOCC2)C(=O)c2ncccc21`, the THP-1 cell loss in the assay on THP-1 turned out to be 93.7 ± 8.8%. Moreover, the “intracellular M.tb growth inhibition” value in assay [1] was -3.64 ± 5.1%. `Clc1ccc(Nc2nnc(Cc3ccncc3)c3ccccc23)cc1` [Vatalanib dihydrochloride] returned a THP-1 cell loss in the assay with THP-1 of 39.2 ± 3.4%. Besides, the “intracellular M.tb growth inhibition” value in assay [1] is -2.9 ± 24%. `COc1cc(Nc2ncc3c(n2)-c2ccc(Cl)cc2C(c2c(F)cccc2OC)=NC3)ccc1C(=O)O`: the “intracellular M.tb growth inhibition” value in assay [1] was -73.6 ± 120%. As for `COc1cc(Nc2ncc(F)c(Nc3ccc4c(n3)N(COP(=O)(O)O)C(=O)C(C)(C)O4)n2)cc(OC)c1OC`, in assay [1], the “intracellular M.tb growth inhibition” value worked out at 11 ± 16%.

Consider `CN1CCN(CCOc2cc(OC3CCOCC3)c3c(Nc4c(Cl)ccc5c4OCO5)ncnc3c2)CC1`, for which the “intracellular M.tb growth inhibition” value in assay [1] is 44.4 ± 16%. Regarding `NS(=O)(=O)c1nn2cc(-c3ccccc3)nc2s1`, the “intracellular M.tb growth inhibition” value in assay [1] was 42.3 ± 16%. In the assay on THP-1, `Cn1c2ccccc2c2c3c(c4c5ccccc5n(CCC#N)c4c21)CNC3=O` showed a THP-1 cell loss of 32.2 ± 18%. In assay [1], the “intracellular M.tb growth inhibition” value is -29.9 ± 36%. In the case of `CCN1/C(=C/C(C)=O)Sc2ccc(OC)cc21`, the THP-1 cell loss in the assay on THP-1 came out at 12.5 ± 2.4%. For the same compound, in assay [1], the “intracellular M.tb growth inhibition” value is -98.4 ± 120%. Regarding `CN1CCC(Nc2ncc3ncnc(Nc4ccc(F)c(Cl)c4)c3n2)CC1` [BIBX 1382 dihydrochloride], the “intracellular M.tb growth inhibition” value in assay [1] is 64.2 ± 13%. `Cc1[nH]c(/C=C2\C(=O)Nc3ccccc32)c(C)c1CCC(=O)O` showed a THP-1 cell loss in the assay with THP-1 of 5 ± 7.1%. For the same compound, in assay [1], the “intracellular M.tb growth inhibition” value amounted to 6.44 ± 30%. For `COc1cc2ncnc(Nc3cccc(Br)c3)c2cc1OC`, in that order: 72.7 ± 4% and -64 ± 39%.

`CC(C)(C)n1nc(-c2cccc3ccccc23)c2c(N)ncnc21` [1-Naphthyl PP1] returned a THP-1 cell loss in the assay on THP-1 of 13.6 ± 19%. The “intracellular M.tb growth inhibition” value in assay [1] was found to be 21.2 ± 3.2%. Consider `CNc1cc2c(Nc3cccc(Br)c3)ncnc2cn1`, for which, in the assay with THP-1, the THP-1 cell loss worked out at 78.2 ± 5.8%. In addition, the “intracellular M.tb growth inhibition” value in assay [1] came out at 30.2 ± 36%. With `COc1cc(N2CCC(N3CCN(C)CC3)CC2)ccc1Nc1ncc(Cl)c(Nc2ccccc2S(=O)(=O)C(C)C)n1`, the THP-1 cell loss with THP-1 came to 26.4 ± 0.6%. Also, the “intracellular M.tb growth inhibition” value in assay [1] is -4.08 ± 19%.

On to `Cc1nc2sccn2c(=O)c1CCN1CCC(=C(c2ccccc2)c2ccc(F)cc2)CC1`, for which the THP-1 cell loss with THP-1 is 0%. For the same compound, in assay [1], the “intracellular M.tb growth inhibition” value came out at 58.1 ± 4.4%. As for `Cc1cc(C(=O)N2CCN(c3cccc(Cl)c3)CC2)n(-c2ccccc2)n1`, the THP-1 cell loss in the assay with THP-1 amounted to 23.2 ± 25%. The “intracellular M.tb growth inhibition” value in assay [1] is -17.5 ± 0.18%. As to `N#Cc1c(-c2ccccc2)cc(-c2cc(Br)ccc2O)[nH]c1=O`, the THP-1 cell loss in the assay with THP-1 amounted to 8.6 ± 8.9%. Moreover, the “intracellular M.tb growth inhibition” value in assay [1] was 19.8 ± 17%. `Cc1ccc(NC(=O)c2ccc(CN3CCN(C)CC3)cc2)cc1Nc1nccc(-c2cccnc2)n1` [Imatinib Mesylate] returned a THP-1 cell loss with THP-1 of 9.14 ± 13%. Moreover, in assay [1], the “intracellular M.tb growth inhibition” value was 54.9 ± 5%. Turning to `O=C(O)c1ccc(-c2c[nH]c3ncc(-c4ccccc4)cc23)cc1C1CCCC1`, the THP-1 cell loss in the assay with THP-1 was determined as 9.42 ± 6.5%. In addition, the “intracellular M.tb growth inhibition” value in assay [1] is -23.5 ± 47%.

Compound `NS(=O)(=O)c1ccc(Nc2nc(OCC3CCCCC3)c3[nH]cnc3n2)cc1` gave a THP-1 cell loss in the assay on THP-1 of 0.876 ± 1.2%. The “intracellular M.tb growth inhibition” value in assay [1] was found to be 15.4 ± 41%. The corresponding values for `Cc1[nH]c(/C=C2\C(=O)Nc3cc(-c4ccccc4)ccc32)c(C)c1CCC(=O)O` are 6.62 ± 9.4% and -5.41 ± 25%. The corresponding values for `O=C(Nc1cc(Cl)cc2c1[nH]c1cnccc12)c1cccnc1` [PS1145 dihydrochloride] are 48.1 ± 24% and -10.6 ± 33%. For `Cc1cc(C)c(/C=C2\C(=O)Nc3ccccc32)[nH]1`, the THP-1 cell loss in the assay on THP-1 is 34.2 ± 39%. The “intracellular M.tb growth inhibition” value in assay [1] was 8.19 ± 12%.
